Pf growth 96h – inhibits malaria parasite growth, 96 h; P. falciparum luciferase reporter growth, 96 h; Potency, µM (titrated, usually from 28.7 µM), for inactives: top-dose activity change, negative = inhibition, actives largely listed as inhibitors; hit rate 6.9% among 320,000; further: potency means the concentration at half of the fitted maximal effect; on the % scale 0 is the no-effect control and ±100 the full control effect
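P. falciparum expressing integrated firefly luciferase grown in erythrocytes (2% hematocrit, 0.05% parasitemia final) with compounds for 96 hours at 37 C, 5% CO2. Growth inhibition read as loss of luminescence after adding luciferase detection reagent.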
NS1 inh – influenza NS1 inhibition; Potency, µM (titrated, usually from 46.1 µM), inactives show top-dose activity, positive = more growth; hit rate 0.4% among 270,000; calls by dose curve; further: potency means the concentration at half of the fitted maximal effect; actives are rising curves; nearly all actives have a fitted effect of over 50% in size
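S. cerevisiae expressing influenza A NS1, grown in glucose, washed, then diluted 1:100 into pH 6.0 -URA galactose medium with 23 nl compound. Growth recovery read as OD600; NS1-free strain serves as control.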
CHX counter – counter-screen hit for Shiga toxin inhibitors, cycloheximide. hit rate 12% among 300,000. cell reporter, cycloheximide protein synthesis inhibition counterscreen. max response, %; in the data active means max response mostly above about 13%, no sharp cut-off; inactive means mostly below about 14%; further: read at 38.3 µM for the half of the compounds with a filed dose; 0% is about no effect
Pf growth 48h – P. falciparum growth inhibition at 48 hours (one generation). P. falciparum luciferase growth in erythrocytes, 48 h. Potency, µM (top dose mostly 28.7 µM), inactives show at the highest dose activity change, negative = inhibition, usual class: inhibitors. hit rate 5.9% among 310,000; further: potency means the concentration at half of the fitted maximal effect; on the % scale 0 is the no-effect control and ±100 the full control effect
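A one-generation exposure of luciferase-tagged malaria parasites in RPMI 1640/Albumax erythrocyte culture, 37 C and 5% CO2. Inhibition is inferred from decreased luminescence after adding detection reagent.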
Shiga inhibitor – inhibitors of Shiga toxin in Vero cells; Vero cells, Shiga toxin protein synthesis inhibition reporter; inhibition, % at 38.7 µM; hit rate 9.2% among 290,000; in the data active means inhibition mostly above about 28%, no sharp cut-off; inactive means mostly below about 43%; further: 0% is about no effect
* marks the source's active call; other numbers are inactive results. This is a sample that favours compounds with a hit; in the whole collection about 21% have one here. Unless noted, the call rests on the fitted dose curve; in most records, active means well fitted inhibition curve with a large enough effect; inconclusive means small, poorly fitted or top-dose-only effect, or another doubt; inactive means no such curve, though single readings can be large or run the other way.

How did COc1ccc2nc(N3CCCC3)c(C#N)cc2c1 do in these assays?
Pf growth 96h: 8.3µM*; NS1 inh: -15%; CHX counter: 16; Shiga inhibitor: 22

Results for O=C(Nc1ccc2c(c1)OCCO2)C1CCN(C(=O)c2ccc(Br)cc2)CC1 ?
Pf growth 96h: 2.6µM*; NS1 inh: -9%; CHX counter: 18*; Pf growth 48h: -2%; Shiga inhibitor: 41

How did O=C(NCCc1c[nH]c2ccccc12)[C@@H]1C[C@H]1[C@@H](NP(=O)(c1ccccc1)c1ccccc1)c1ccccc1 do in these assays?
Pf growth 96h: inconclusive; NS1 inh: inconclusive; CHX counter: -2; Pf growth 48h: inconclusive; Shiga inhibitor: -4

Results for CC(C)(C)c1ccc(C(=O)NCc2cccnc2)cc1 ?
Pf growth 96h: 61%; NS1 inh: -13%; CHX counter: 26; Pf growth 48h: 8%; Shiga inhibitor: 47

How did COc1ccc(CNC(=O)Cn2nc(C)n3cccc3c2=O)cc1 do in these assays?
Pf growth 96h: -24%; NS1 inh: -14%; CHX counter: 2; Pf growth 48h: 45%; Shiga inhibitor: 10

How did CCOC(=O)c1[nH]c(CSc2nnnn2-c2ccccc2C)c(C(=O)OCC)c1C do in these assays?
Pf growth 96h: inconclusive; NS1 inh: -3%; CHX counter: -8; Pf growth 48h: 10µM*; Shiga inhibitor: -14

How did Cc1nonc1NC(=O)c1ccc(Cl)c(S(=O)(=O)N2CCCCC2)c1 do in these assays?
Pf growth 96h: 2.6µM*; NS1 inh: -7%; CHX counter: 2; Pf growth 48h: -6%; Shiga inhibitor: 4

What do the screens show for `C=CCOc1ccc(/C=C/C(=O)OCC(=O)NCc2cccs2)cc1`?
Pf growth 96h: 40%; Pf growth 48h: 34%

What do the screens show for `FC(F)(F)c1nnc2n1N=C(c1cccs1)CS2`?
Pf growth 96h: 20%; CHX counter: 18; Pf growth 48h: -4%; Shiga inhibitor: -4

How did NC(=O)C1CCCN(C(=O)CCCNC(=O)c2ccc(Cl)cc2)C1 (stereo unspecified) do in these assays?
Pf growth 96h: 7%; NS1 inh: 4%; CHX counter: -4; Pf growth 48h: 9%; Shiga inhibitor: -7

Results for O=C(CSc1ncn(-c2ccccc2)n1)NCc1ccccc1 ?
NS1 inh: -13%; CHX counter: -2; Pf growth 48h: -13%; Shiga inhibitor: -3

How did Cc1ccc(C)c2[nH]c(=O)c(CCNC(=O)CCc3ccccc3)cc12 do in these assays?
Pf growth 96h: 5%; NS1 inh: 0%; CHX counter: 2; Pf growth 48h: -5%; Shiga inhibitor: 5

How did COc1ccc(C(=O)N(C)C2CCCCC2)cc1OC1CCN(C(C)C)CC1 do in these assays?
Pf growth 96h: 4%; NS1 inh: 6%; CHX counter: -2; Pf growth 48h: 5%; Shiga inhibitor: -20

Results for CCc1ccc(OC(=O)c2cncc(Br)c2)cc1 ?
Pf growth 96h: inconclusive; NS1 inh: -3%; CHX counter: 18*; Pf growth 48h: 9%; Shiga inhibitor: 22

Results for COc1ccc(C)cc1NC(=O)C1CCN(S(=O)(=O)c2cccs2)CC1 ?
Pf growth 96h: inconclusive; NS1 inh: 13%; CHX counter: -2; Pf growth 48h: -11%; Shiga inhibitor: 7

How did CCCNC(=O)C(=O)Nc1ccc(N(C)C)cc1 do in these assays?
Pf growth 96h: inconclusive; NS1 inh: 0%; CHX counter: 31*; Pf growth 48h: 497%; Shiga inhibitor: 68*

How did Cc1cc(NC(=O)c2cc(-c3ccco3)on2)no1 do in these assays?
Pf growth 96h: -2%; NS1 inh: -70%; CHX counter: 3; Pf growth 48h: 127%; Shiga inhibitor: -11

What do the screens show for `Cc1cccc(C)c1NC(=O)CNCC(=O)Nc1c(C)cccc1C`?
Pf growth 96h: -3%; NS1 inh: 3%; CHX counter: 1; Pf growth 48h: 16%; Shiga inhibitor: -5

What do the screens show for `CN(C(=O)CSc1ccc(S(=O)(=O)N2CCCCC2)cn1)c1ccccc1`?
Pf growth 96h: 12µM*; Pf growth 48h: inconclusive

What do the screens show for `O=C(/C=C/c1ccc2c(c1)OCO2)c1ccco1`?
Pf growth 96h: 6.6µM*; NS1 inh: 10%; CHX counter: 17*; Pf growth 48h: 34%; Shiga inhibitor: 29*

What do the screens show for `N#C/C(=N\Nc1ccc(F)cc1)C(=N)N1CCCCC1`?
NS1 inh: -18%; CHX counter: 47*; Pf growth 48h: 120%; Shiga inhibitor: 112*

How did Cc1ccc(C(=O)Nc2ncccc2O)o1 do in these assays?
Pf growth 96h: -34%; Pf growth 48h: inconclusive

How did COc1cc(C(=O)NCC(=O)N/N=C(/C)c2cccs2)cc(OC)c1OC do in these assays?
Pf growth 96h: 1.7µM*; NS1 inh: -3%; CHX counter: 1; Pf growth 48h: 0%; Shiga inhibitor: -15

What do the screens show for `CCOC(=O)CN(C(=O)c1snc(C(N)=O)c1N)C(C(=O)NC1CCCCC1)c1ccc(F)cc1` (stereo unspecified)?
Pf growth 96h: inconclusive; NS1 inh: 6%; CHX counter: -3; Pf growth 48h: -3%; Shiga inhibitor: -4

What do the screens show for `Cc1ccc2c(Br)cc(Br)c(O)c2n1`?
Pf growth 96h: 6.7µM*; Pf growth 48h: 12µM*

What do the screens show for `Cc1ccc(C#CC[N+]2(CC#Cc3ccc(C)cc3)CCCCC2)cc1`?
Pf growth 96h: inconclusive; NS1 inh: 0%; CHX counter: -3; Pf growth 48h: 0.59µM*; Shiga inhibitor: 12

What do the screens show for `Cc1cc2c(c(=O)n1Cc1ccco1)C(c1cccnc1)C(C#N)=C(N)O2` (stereo unspecified)?
Pf growth 96h: 9.3µM*; NS1 inh: inconclusive; CHX counter: 1; Pf growth 48h: 0%; Shiga inhibitor: 1

How did O=C(CC(=O)c1ccccc1O)c1cccc(F)c1 do in these assays?
Pf growth 96h: inconclusive; NS1 inh: -252%; CHX counter: 34*; Pf growth 48h: inconclusive; Shiga inhibitor: 56*

What do the screens show for `CC1C(=O)N2CCCc3cc(NC(=O)CC(C)(C)C)cc1c32` (stereo unspecified)?
Pf growth 96h: 17%; NS1 inh: 11%; CHX counter: -5; Pf growth 48h: -7%; Shiga inhibitor: 11

Results for CC1CCCC(NC(=O)c2cn(C)c3ccc(S(=O)(=O)N4CCCC4)cc3c2=O)C1C (stereo unspecified) ?
Pf growth 96h: 7%; NS1 inh: -1%; CHX counter: 0; Pf growth 48h: inconclusive; Shiga inhibitor: 10

What do the screens show for `CSc1ncc(CN2CCc3c([nH]c4ccccc34)C2c2cccc(O)c2)cn1` (stereo unspecified)?
Pf growth 96h: -53%; NS1 inh: -4%; CHX counter: 1; Pf growth 48h: 4.1µM*; Shiga inhibitor: -7

How did Cc1ccc(S(=O)(=O)c2cc(C#N)c(=O)[nH]c2N)cc1 do in these assays?
Pf growth 96h: 47%; NS1 inh: 0%; CHX counter: -2; Pf growth 48h: 6%; Shiga inhibitor: -8

Screening results (PubChem)
